Results filed as inconclusive are left out. A call without a number means that no potency is given here. Calls of active or inactive are those of the source. The call rests on the fitted dose curve.
Potency means the concentration at half of the fitted maximal effect.

The assay is described as follows: qHTS assay for small molecule agonists of the p53 signaling pathway (AID 651631). Further: nearly all actives have a fitted effect of over 15% in size. Conditions: HCT-116 p53RE-bla reporter, beta-lactamase FRET ratio, 16 h; series mostly up to 73.3 µM. The gist of the method:
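Read-out is beta-lactamase FRET fluorescence measured 2 h after substrate addition at room temperature, in HCT-116 cells with a p53 response element-driven reporter exposed to compounds for 16 h at 37 °C.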
Background: qHTS replaces the single test concentration by a dilution series.
With `NCC(=O)CCC(=O)O`, the Potency result was “inactive”.

On to `O=C1OC(=O)C2C3C=CC(C3)C12` (stereo not drawn), for which the Potency result is “inactive”.

On to `C=C(C)C(=O)OCCOCC`, for which the Potency result was “inactive”.

As for `CC1(c2ccccc2)OC(C(=O)O)=CC1=O` (stereo not drawn), the Potency entry was “inactive”.

Turning to `C[N+](C)(C)CCOC(=O)CCC(=O)OCC[N+](C)(C)C`, the Potency result is “inactive”.

For `CCOC(=O)Cc1cccc2ccccc12`, the Potency entry is “inactive”.

Regarding `CC(=O)c1ccc2c(c1)N(CCCN(C)C)c1ccccc1S2`, the Potency entry was “inactive”.

On to `CN1CCN(C(c2ccccc2)c2ccccc2)CC1`, for which the Potency entry was “inactive”.

For `Clc1ccc(Cn2c(CN3CCCC3)nc3ccccc32)cc1`, the Potency entry was “inactive”.

`CC1=CC=C(C(C)C)CC1`: the Potency entry is “inactive”.

Consider `C[C@H]1C[C@H]2[C@@H]3CCC4=CC(=O)C=C[C@]4(C)[C@@]3(Cl)[C@@H](O)C[C@]2(C)[C@@]1(O)C(=O)CO`, for which the Potency result was “inactive”.

Take `CCCCCCCCO[C@@H]1O[C@H](CO)[C@@H](O)[C@H](O)[C@H]1O`: the Potency result was “inactive”.

Take `CC(C)(O)c1ccc(CNC(=O)c2cccnc2Oc2ccc(F)cc2)cc1`: the Potency result was “inactive”.

`c1ccc(CNCCNCc2ccccc2)cc1`: the Potency result was “inactive”.

For `COC(C)OC`, the Potency entry was “inactive”.

Consider `CC(COCCO)OCCO` (stereo not drawn), for which the Potency result is “inactive”.

Regarding `O=S(=O)(Oc1ccc(Cl)cc1)c1ccccc1`, the Potency entry is “inactive”.

For `COS(=O)(=O)C(F)(F)F`, the Potency result was “inactive”.

With `CCNc1cc(O)ccc1C`, the Potency result is “inactive”.

`Nc1cccc([N+](=O)[O-])c1`: the Potency result was “inactive”.

For `CC/C=C\CCOC(=O)CC`, the Potency result was “inactive”.

On to `O=C(c1ccc(F)cc1)C1CCN(CCn2c(=S)[nH]c3ccccc3c2=O)CC1`, for which the Potency result was “inactive”.

Consider `CCN(CC)c1ccc2c(-c3ccccc3C(=O)O)c3ccc(=[N+](CC)CC)cc-3oc2c1`, for which the Potency entry was “inactive”.

For `CC(C)CC(=O)C1C(=O)c2ccccc2C1=O`, the Potency entry is “inactive”.

With `ClCCOCCOCCCl`, the Potency result was “inactive”.

Consider `CCCCc1ncc(/C=C(\Cc2cccs2)C(=O)O)n1Cc1ccc(C(=O)O)cc1`, for which the Potency entry is “inactive”.

Turning to `CN(C)C(=O)NC1(c2ccccc2)CCN(CC[C@@]2(c3ccc(F)c(F)c3)CN(C(=O)c3ccccc3)CCO2)CC1`, the Potency result is “inactive”.

With `CC(=O)NO`, the Potency entry was “inactive”.

Consider `COc1cc2nc(N3CCN(C(=O)C4COc5ccccc5O4)CC3)nc(N)c2cc1OC` (stereo not drawn), for which the Potency entry is “inactive”.

With `CC1=CCCC(C)(C)C12CCC(C)O2` (stereo not drawn), the Potency result was “inactive”.

As for `Nc1ccccc1S(=O)(=O)c1ccccc1`, the Potency result is “inactive”.

On to `COc1ccc(C(=O)c2ccc(OC)cc2O)c(O)c1`, for which the Potency is 19.5 µM (active).

For the compound `C#CCN(C)CCCOc1ccc(Cl)cc1Cl`, the Potency entry is “inactive”.

With `C=CC1CC2C=CC1C2` (stereo not drawn), the Potency result is “inactive”.

On to `CC(=O)c1ccc2c(c1)N(CCCN1CCC(CCO)CC1)c1ccccc1S2`, for which the Potency entry is “inactive”.

Take `COC(=O)c1ccc(I)cc1S(=O)(=O)NC(=O)Nc1nc(C)nc(OC)n1`: the Potency entry was “inactive”.

As for `C=C1[C@H]2CC[C@@H]3[C@H]2C(C)(C)CCC[C@]13C`, the Potency entry was “inactive”.

For the compound `COC(=O)C1=C(C)NC(COC(N)=O)=C(C(=O)OC(C)C)C1c1cccc(Cl)c1Cl` (stereo not drawn), the Potency was 16.8 µM (active).

These data come from PubChem BioAssay (Tox21).
